Source: PubChem
This is a sample that favours compounds with a hit; in the whole collection about 3.5% have one here.
GPR151 ag: activates the human receptor GPR151 | PathHunter beta-arrestin GPR151 cells, luminescence | activation, % at 11.2 µM | Q8TDV0 | actives 1% (n = 650,000); in the data active = activation above about 4.9%;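 note: 0% = median of compound wells and 100% = cells with positive control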
Target sequence (Q8TDV0 whole entry, looked up): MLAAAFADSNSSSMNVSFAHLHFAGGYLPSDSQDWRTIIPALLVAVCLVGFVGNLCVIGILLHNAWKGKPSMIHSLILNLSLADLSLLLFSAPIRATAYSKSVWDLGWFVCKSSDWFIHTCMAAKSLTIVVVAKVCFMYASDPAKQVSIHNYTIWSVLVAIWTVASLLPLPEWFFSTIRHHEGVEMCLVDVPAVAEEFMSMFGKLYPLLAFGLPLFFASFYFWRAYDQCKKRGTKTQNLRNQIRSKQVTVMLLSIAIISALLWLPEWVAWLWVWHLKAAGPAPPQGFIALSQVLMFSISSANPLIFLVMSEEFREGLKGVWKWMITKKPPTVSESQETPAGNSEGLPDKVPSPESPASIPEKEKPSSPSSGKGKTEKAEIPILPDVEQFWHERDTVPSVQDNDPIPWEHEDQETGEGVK
FBW7 activator: human FBW7 E3 ligase activation, primary screen; AlphaScreen FBW7–phospho-cyclin E peptide binding, activator screen; normalized activity (activation), % at 26.1 µM; Q969H0; AID 1259310; actives 0.13% (n = 650,000); in the data active = normalized activity above about 1.9%;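 note: purified mutant Fbw7 with reduced substrate affinity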
TEAD-YAP block: TEAD-YAP interaction inhibition | HEK-TIYL cells, TEAD-Gal4/YAP UAS-luciferase luminescence | inhibition, % at 9.12 µM | actives 1.4% (n = 640,000); in the data active = inhibition above about 32%;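 note: 0% = median of test compound wells and 100% = reference inhibitor wells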
MITF primary: inhibitors of human MITF; AID 1259374; AlphaScreen MITF homodimerization, bead proximity signal; actives 0.91% (n = 650,000); inhibition, % at 2.6 µM; O75030; in the data active = inhibition above about 50%;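 note: 0% = vehicle wells with protein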
* marks the source's active call; other numbers are inactive results.

CNS(=O)(=O)c1ccccc1Nc1cc(Nc2cc(-c3cncnc3)nc(C)n2)ncc1C(F)(F)F was read as GPR151 ag 2, FBW7 activator 0, TEAD-YAP block 68* and MITF primary 3.
For CCOCCOC(=O)C(C)Oc1ccc2c(=O)c(Oc3cc(C)ccc3C)coc2c1 (stereo not given) the results were GPR151 ag 0, FBW7 activator 0, TEAD-YAP block 8 and MITF primary 6.
`COc1ccc(C(=O)N/N=C/c2ccc(O)c(O)c2)cc1Br` gave GPR151 ag -1, FBW7 activator 0, TEAD-YAP block -13 and MITF primary -18.
`O=C1NC(=O)C(Cc2ccccc2)(C2CCN(Cc3cccc4nccnc34)CC2)N1` (stereo not given) gave GPR151 ag 1, FBW7 activator 0, TEAD-YAP block -1 and MITF primary 1.
`O=C(Cc1ccccc1)Nc1ccc(N2CCOCC2)cc1N1CCOCC1` gave GPR151 ag 1, FBW7 activator 0, TEAD-YAP block 4 and MITF primary 8.
Screening CCOc1ccc2nc(NN)sc2c1 returned GPR151 ag -3, FBW7 activator 0, TEAD-YAP block 0 and MITF primary 10.
`COc1cc(C2C=C(c3ccc(Cl)cc3)Nc3ncnn32)cc(OC)c1OC` (stereo not given) gave GPR151 ag -1, FBW7 activator 0, TEAD-YAP block 64* and MITF primary 12.
`CC1CCC(C(=O)NC(Cc2c[nH]c3ccccc23)C(=O)Nc2cccnc2)CC1` (stereo not given) gave GPR151 ag 0, FBW7 activator 0, TEAD-YAP block 58* and MITF primary 9.
For CCCCCn1c(=S)[nH]c2cc(C(=O)Nc3ccc(C)c(C)c3)ccc2c1=O the results were GPR151 ag 0, FBW7 activator 0, TEAD-YAP block 2 and MITF primary 8.
For COC(=O)COc1ccc(NC(=O)c2ccc3c(c2)C(=O)N(C(C)(C)C)C3=O)cc1 the results were GPR151 ag -1, FBW7 activator 0, TEAD-YAP block 11 and MITF primary -13.
Screening O=C(CSc1nc2[nH]ncc2c(=O)n1-c1ccc(Br)cc1)Nc1ccc2c(c1)OCCO2 returned GPR151 ag -2, FBW7 activator 0, TEAD-YAP block 42* and MITF primary 1.
`NS(=O)(=O)c1ccc(CCNC(=S)NC(=O)c2cccs2)cc1` gave GPR151 ag 0, FBW7 activator 0, TEAD-YAP block 2 and MITF primary -12.
CCN(Cc1ccccc1)S(=O)(=O)c1cc(C(=O)Nc2ccc(Cl)c(Cl)c2)ccc1F was read as GPR151 ag 1, FBW7 activator 0, TEAD-YAP block 55* and MITF primary 12.
For Oc1ccc(Br)cc1CN1CCN(Cc2ccncc2)CC1 the results were GPR151 ag 0, FBW7 activator 0, TEAD-YAP block 18 and MITF primary 54*.
`Oc1ccccc1/C=N/Nc1ccc(Cl)nn1` gave GPR151 ag 0, FBW7 activator 0, TEAD-YAP block 72* and MITF primary 51*.
CCN1CCN(c2ncn(-c3ccc(Nc4nccc(-c5cncc(N6CCOCC6)c5)n4)cc3)n2)CC1 was read as GPR151 ag 2, FBW7 activator 0, TEAD-YAP block 60* and MITF primary 6.
O=c1cc(Nc2ccc3c(c2)OCCO3)[nH]c(=O)n1C1CCCCC1 was read as GPR151 ag 1, FBW7 activator 0, TEAD-YAP block 58* and MITF primary 11.
For CCOC(=O)N1CCN(c2nnnn2-c2ccccc2)CC1 the results were GPR151 ag -1, FBW7 activator 1, TEAD-YAP block 4 and MITF primary 7.
For COc1cccc(C(=O)N2CCN(Cc3cc(OC)ccc3OC)CC2)c1 the results were GPR151 ag 0, FBW7 activator 1, TEAD-YAP block 3 and MITF primary 45.
Screening COc1cc(C2C=C(c3ccc(Cl)cc3)Nc3nnnn32)cc(OC)c1OC (stereo not given) returned GPR151 ag -1, FBW7 activator 1, TEAD-YAP block 55* and MITF primary 23.
`COc1ccc(-c2cn3nc(C)c(C)nc3n2)cc1` gave GPR151 ag -8, FBW7 activator 0, TEAD-YAP block 57* and MITF primary 1.
For COC(=O)COc1ccc2c(C)c(C)c(=O)oc2c1C the results were GPR151 ag -1, FBW7 activator 1, TEAD-YAP block 3 and MITF primary 8.
For Cn1c(=O)cc(NC2CC2)n(Cc2ccccc2Br)c1=O the results were GPR151 ag 0, FBW7 activator 0, TEAD-YAP block 0 and MITF primary -4.
